The values below come from PubChem BioAssay AID463173 (ICCB-Longwood Screening Facility, Harvard Medical School, 2010).

Each structure is given as a SMILES string. Screen size: about 52,000 compounds; about 4,300 (8.3%) were called active. Cut-off read from the data, not from the text of the source: active = survival mostly below about 52% (no sharp cut-off); inactive = mostly above about 56%. The entries come from a sample that favours actives as a whole.

The assay relates to DeltatarO mutant. Description: growth inhibition of S. aureus wild type versus tarO mutant, primary screen, teichoic acid synthesis inhibitors, RN4220, OD600 (AID 463173). As to conditions: OD600, 18 h, active compounds read low, screened at 18.75 µg/mL (by protocol).
For `COc1cc(C(=O)Nc2ccc3oc(-c4ccccc4)nc3c2)cc(OC)c1OC`, the survival is 51% (inactive). The same measure for `Cc1ccc(Cl)cc1N1CCN(C(=O)Cn2nc(C)c3sc4ccccc4c3c2=O)CC1`: 57% (inactive); for `Cc1cccc2c1-c1sc(C(=O)N3CCN(c4cccc(Cl)c4)CC3)cc1CO2`: 66% (inactive); for `CC(=O)Nc1cc(NC(C)=O)cc(-c2nc3ccccc3[nH]2)c1`: 83% (inactive). Turning to `COc1ccc(-c2oc3ncn4nc(COc5ccccc5C)nc4c3c2-c2ccc(OC)cc2)cc1`, the survival was 79% (inactive). The same measure for `Cc1ccc(Cn2c(CN3CCC(C(=O)NCC(C)c4ccccc4)CC3)cc3ccccc32)cc1` (stereo not given): 113% (inactive); for `CCOC(=O)c1c(C)n(-c2ccccc2)c2ccc(OC(=O)c3ccccc3NC(=O)C(C)C)cc12`: 47% (active); for `CCS(=O)(=O)c1ccccc1C(=O)N(Cc1cccnc1)c1nc2cc(C)c(C)cc2s1`: 112% (inactive). The same measure for `CCOc1ccccc1CNS(=O)(=O)c1cnc(N)nc1`: 79% (inactive); for `Cc1cc(C)n2c(Nc3ccccc3C)c(-c3cccs3)nc2n1`: 84% (inactive); for `CCOC(=O)/C(C#N)=C/c1ccc(-c2ccc(C)cc2)o1`: 98% (inactive). On to `Cc1ccc(NC(=O)Cn2cc3c(n2)CCCC3)cc1Cl`, for which the survival is 87% (inactive). As to `COc1ccccc1NC(=O)C1CCCN(c2nnc(C)c3c(C)n(-c4ccccc4)nc23)C1` (stereo not given), the survival is 84% (inactive). With `COc1cc(NC(=O)c2cc(-c3cccc(Cl)c3)on2)c(OC)cc1Cl` the figure was 61% (inactive). Turning to `CC(=O)c1ccc(NC(=O)COCc2cc(-c3ccc(F)cc3)on2)cc1`, the survival was 102% (inactive). The same measure for `Cn1c2ccccc2c2nnc(SCC(N)=O)nc21`: 76% (inactive); for `O=C(c1ccc(F)cc1)n1nc(-c2ccc(Cl)cc2)nc1NCc1ccco1`: 70% (inactive). As to `CCOC(=O)c1ccc2ncc(C(=O)OCC)c(NCCc3ccc(OC)c(OC)c3)c2c1`, the survival was 53% (inactive). In the case of `CC1CCCN(c2nc3nonc3nc2Nc2cccc(Cl)c2)C1` (stereo not given), the survival is 0% (active). With `O=C(Nc1ccc2oc(-c3cccc4c(Br)cccc34)nc2c1)c1ccc(Br)cc1` the figure was 71% (inactive); with `COc1ccccc1-c1nc(S(=O)(=O)c2ccccc2)c(N2CCC(C)CC2)o1`, 19% (active).

In the case of `CCOC(=O)c1ccc(NC(=O)CSc2nc(C)c(Cc3ccccc3)c(=O)[nH]2)cc1`, the survival was 45% (active).

For `Cc1cc(C)cc(NC(=O)C(Cc2ccccc2)NS(=O)(=O)c2ccc3c(c2)CCC(=O)N3)c1` (stereo not given), the survival was 77% (inactive). With `COc1ccc(-c2n[nH]c3c2C(c2ccc(Cl)cc2Cl)NC3=O)cc1` (stereo not given) the figure was -12% (active); with `CCN1CCN(C(=O)c2ccc3c(c2)N(Cc2cccc(F)c2)C(=O)c2ccccc2S3)CC1`, 85% (inactive); with `CCc1ccc(NC(=O)CSc2nccn2-c2ccc(OC)cc2)cc1`, 107% (inactive).

As to `Cc1cccc(-c2nnc(SCC(=O)N3CCCc4ccccc43)o2)c1`, the survival is 11% (active). For `Cn1c(=O)n(Cc2ccccc2Cl)c(=O)c2c1nc1n2CCN1c1ccccc1`, the survival is 73% (inactive). Take `CC(CNC(=O)c1ccc(Cn2c(SCc3ccccc3)nc3cccnc32)cc1)c1ccccc1` (stereo not given): the survival is 69% (inactive). In the case of `CCc1ccccc1NC(=O)Cn1cc(C(=O)c2ccc(Cl)cc2)c(=O)c2ccc(C)nc21`, the survival is 78% (inactive). As for `Cc1nc2nc(NC(=O)c3ccc(Cl)cc3)[nH]n2c(=O)c1Cc1ccccc1`, the survival was 105% (inactive). Regarding `COc1ccc(-c2nc3ccccc3n3c(-c4ccc(OC)cc4)c4c(=O)n(C)c(=O)n(C)c4c23)cc1`, the survival is 84% (inactive). In the case of `CC1CCN(S(=O)(=O)c2ccc3c(c2)N(CC(=O)NCCN(C)C)C(=O)CS3)CC1`, the survival is 108% (inactive). The same measure for `Cc1cccc(N(C)S(=O)(=O)c2nnc(NC(=O)c3cccs3)s2)c1`: 26% (active); for `O=C1CCCc2c1cc(C(=O)N1CCOCC1)c(=O)n2-c1ccccc1`: 69% (inactive); for `CC(C)C12CN3CC(C(C)C)(CN(C1)C3c1ccc(OCc3ccccc3)cc1)C2=O` (stereo not given): 85% (inactive).

On to `Cn1c(=O)c2c(nc(NCCCCO)n2Cc2ccccc2Cl)n(C)c1=O`, for which the survival is 63% (inactive).

As to `COC(=O)c1ccc(Cn2c(SCc3ccccc3F)nc3ccncc32)cc1`, the survival is 42% (active). `CN(Cc1ccccc1)C(=O)CSc1nc2ccccc2n1Cc1ccccc1F`: the survival was 86% (inactive). The same measure for `Fc1ccccc1N1CCN(Cc2nnc(-c3ccc4c(c3)OCO4)o2)CC1`: 85% (inactive); for `COc1ccccc1N1CCN(C(=O)Cn2c(=O)n3nc(-c4cccc(F)c4)nc3c3ccccc32)CC1`: 71% (inactive); for `COc1cc(NC(=O)N2CCN(c3cc(-c4noc(C)n4)ccc3C)CC2)cc(OC)c1OC`: 55% (inactive). As for `Clc1ccc(Nc2nc(-c3ccccc3)c3ccccc3n2)c(Cl)c1`, the survival is 72% (inactive). The same measure for `Cc1ccc(C)c(-c2ccc(=O)n(C(C)C(=O)Nc3ccccc3C(F)(F)F)n2)c1` (stereo not given): 41% (active). With `O=C(Nc1ccc(S(=O)(=O)Nc2ncccn2)cc1)c1ccccc1Cl`, the survival was 81% (inactive). For `CCOc1ccc(CNC(=O)c2cc3ccccn3n2)cc1OC`, the survival is 74% (inactive).

Regarding `Cc1cccc(-c2nn3c(=O)cc(CN4CCN(C(=O)c5ccccc5Br)CC4)nc3s2)c1`, the survival is 100% (inactive). The same measure for `Cc1ccc(CSc2ncc(Cl)c(C(=O)Nc3nnc(C)s3)n2)cc1`: 32% (active); for `COc1nc(C)ccc1-c1noc(-c2ccccc2)n1`: 102% (inactive). The same measure for `CCOc1ccc2nc(NC(=O)c3cc(=O)c4cc(C)cc(C)c4o3)sc2c1`: 85% (inactive); for `CS(=O)(=O)N1CCC(c2nc(-c3ccc(S(=O)(=O)NCC4CCCO4)cc3)no2)CC1` (stereo not given): 85% (inactive); for `COc1ccc2ncc3c(-c4ccccc4)nn(-c4ccc(C)c(C)c4)c3c2c1`: 18% (active). The same measure for `CCOC(=O)CCNC(=O)N1CCN(S(=O)(=O)c2ccc3c(ccn3C)c2)CC1`: 89% (inactive). Turning to `CCN1CCN(c2cc(C)c3cc(NC(=O)/C=C/c4ccc(OCCC(C)C)cc4)ccc3n2)CC1`, the survival was 112% (inactive). Turning to `CCOCCn1ccc2c(OCC(=O)Nc3ccc(C(N)=O)cc3)cccc2c1=O`, the survival was 37% (active). As to `CCN(Cc1ccccc1)C(=O)C1CCN(S(=O)(=O)c2ccc3c(c2)CCCN3C(C)=O)CC1`, the survival is 80% (inactive). As for `CCN(C(=O)c1cnc(N2CCOCC2)c2ccccc12)c1cc(C)ccc1C`, the survival is 94% (inactive).

Regarding `CC(=O)Nc1ccccc1-c1nc2ccccc2n(CC(=O)c2ccc(Br)cc2)c1=O`, the survival was 76% (inactive).

With `Cc1ccc(C(=O)c2oc3ccccc3c2NC(=O)Cc2coc3c(C)c(C)ccc23)cc1`, the survival was 54% (inactive). With `O=C(Cn1nnc2sc3c(c2c1=O)CCCC3)Nc1ccc(F)c(Cl)c1` the figure was 36% (active).
